Measured values from PubChem BioAssay AID1159580 (chemical genetic matrix, 2015).
The campaign covered roughly 5,500 compounds. About 2,000 (36%) were called active. Roughly 18% stayed inconclusive and do not appear here. No stated cut-off is given here; in the data, active means normalized growth mostly below about 0.91 (no sharp cut-off); inconclusive means no clear call, values can overlap the other calls; inactive means mostly above about 0.92. Some of the results follow.

Assay: chemical genetic growth profiling, strain panel (AID 1159580);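 further: tested at 20 µM; growth read once vehicle control cultures reached saturation at 30 °C; 1 = growth at the plate median or of vehicle wells; lower values mean less growth of the strain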
Conditions: S. cerevisiae deletion strains, growth OD

Measured: normalized growth

C#C[C@]1(O)CCC2C3CCc4cc(OC)ccc4C3CC[C@@]21C (stereo not given in full)
inactive: locus YAL021C, strain ccr4, active compounds read low 1.02 | locus YAL026C, strain drs2, active compounds read low 0.956 | locus YAL030W, strain snc1, active compounds read low 0.987 | locus YBL061C, strain skt5, active compounds read low 0.968 | locus YBR009C, strain hhf1, active compounds read low 0.933 | locus YBR171W, strain sec66, active compounds read low 0.959 | locus YBR231C, strain swc5, active compounds read low 0.953 | locus YBR279W, strain paf1, active compounds read low 0.967 | locus YCL011C, strain gbp2, active compounds read low 0.923 | locus YCL061C, strain MRC1, active compounds read low 0.937 | locus YCL069W, strain vba3, active compounds read low 0.976 | locus YCR088W, strain abp1, active compounds read low 0.972 | locus YDL005C, strain med2, active compounds read low 0.985 | locus YDL040C, strain nat1, active compounds read low 0.982 | locus YDR001C, strain nth1, active compounds read low 0.982 | locus YDR069C, strain doa4, active compounds read low 1.01 | locus YDR159W, strain sac3, active compounds read low 0.949 | locus YDR195W, strain ref2 1.01 | locus YDR297W, strain sur2, active compounds read low 0.994 | locus YDR334W, strain swr1, active compounds read low 0.983 | locus YDR335W, strain msn5, active compounds read low 0.998 | locus YEL003W, strain gim4, active compounds read low 0.984 | locus YEL037C, strain rad23, active compounds read low 0.968 | locus YEL061C, strain CIN8 (second series), active compounds read low 0.972 | locus YER015W, strain faa2, active compounds read low 0.991 | locus YER016W, strain bim1, active compounds read low 0.99 | locus YER111C, strain swi4, active compounds read low 0.969 | locus YER155C, strain BEM2 (second series), active compounds read low 0.923 | locus YFR010W, strain ubp6, active compounds read low 0.962 | locus YGL167C, strain pmr1, active compounds read low 0.972 | locus YGL173C, strain kem1, active compounds read low 0.98 | locus YGL227W, strain vid30, active compounds read low 0.987 | locus YGL240W, strain doc1, active compounds read low 0.963 | locus YGL253W, strain hxk2, active compounds read low 0.912 | locus YHR013C, strain ard1, active compounds read low 0.926 | locus YHR027C, strain rpn1, active compounds read low 0.987 | locus YHR030C, strain SLT2, active compounds read low 0.974 | locus YHR079C, strain IRE1, active compounds read low 0.987 | locus YJL092W, strain hpr5, active compounds read low 0.96 | locus YJL095W, strain BCK1 (second series), active compounds read low 0.975 | locus YJL095W, strain BCK1, active compounds read low 0.975 | locus YJL115W, strain asf1, active compounds read low 0.988 | locus YJL129C, strain trk1, active compounds read low 0.965 | locus YJL154C, strain vps35, active compounds read low 0.983 | locus YJL164C, strain tpk1, active compounds read low 0.923 | locus YJL166W, strain qcr8, active compounds read low 0.923 | locus YJL187C, strain SWE1, active compounds read low 0.987 | locus YJR066W, strain TOR1, active compounds read low 0.933 | locus YKL160W, strain elf1, active compounds read low 0.913 | locus YKR026C, strain gcn3, active compounds read low 0.988 | locus YKR091W, strain srl3, active compounds read low 0.975 | locus YLL001W, strain dnm1, active compounds read low 0.903 | locus YLL026W, active compounds read low 0.979 | locus YLL041C, strain sdh2, active compounds read low 0.986 | locus YLR027C, strain aat2, active compounds read low 0.969 | locus YLR113W, strain HOG1, active compounds read low 0.931 | locus YLR221C, strain rsa3, active compounds read low 0.912 | locus YLR258W, strain gsy2, active compounds read low 0.956 | locus YLR320W, strain mms22, active compounds read low 0.902 | locus YLR342W, strain FKS1, active compounds read low 0.952 | locus YLR357W, strain rsc2, active compounds read low 0.909 | locus YLR370C, strain arc18, active compounds read low 0.966 | locus YLR384C, strain iki3, active compounds read low 0.986 | locus YML120C, strain ndi1, active compounds read low 0.933 | locus YMR058W, strain fet3, active compounds read low 0.935 | locus YMR125W, strain sto1, active compounds read low 0.951 | locus YMR129W, active compounds read low 0.977 | locus YMR205C, strain PFK2, active compounds read low 0.923 | locus YMR231W, strain pep5, active compounds read low 0.993 | locus YNL183C, strain NPR1, active compounds read low 0.917 | locus YNL209W, strain ssb2, active compounds read low 0.974 | locus YNL248C, strain rpa49, active compounds read low 0.951 | locus YNL322C, strain KRE1 (second series), active compounds read low 0.964 | locus YNR049C, strain mso1, active compounds read low 0.983 | locus YOR001W, strain rrp6, active compounds read low 1 | locus YOR070C, strain gyp1, active compounds read low 0.951 | locus YOR080W, strain dia2, active compounds read low 0.999 | locus YOR083W, strain WHI5, active compounds read low 0.919 | locus YOR106W, strain vam3, active compounds read low 0.969 | locus YOR231W, strain MKK1, active compounds read low 0.958 | locus YOR265W, strain rbl2, active compounds read low 0.969 | locus YOR270C, strain vph1, active compounds read low 0.949 | locus YOR290C, strain snf2, active compounds read low 0.874 | locus YPL051W, strain arl3, active compounds read low 0.923 | locus YPL078C, strain atp4, active compounds read low 0.902 | locus YPL106C, strain sse1, active compounds read low 0.913 | locus YPL240C, strain hsp82, active compounds read low 0.985 | locus YPL256C, strain CLN2, active compounds read low 0.973
active: locus YBR023C, strain chs3, active compounds read low 0.913 | locus YCL016C, strain dcc1, active compounds read low 0.912 | locus YDR137W, strain rgp1, active compounds read low 0.839 | locus YDR392W, strain spt3, active compounds read low 0.614 | locus YHR142W, strain chs7, active compounds read low 0.866 | locus YLR262C, strain YPT6 (second series), active compounds read low 0.798 | locus YNL071W, strain lat1, active compounds read low 0.89
